High-throughput results deposited in PubChem BioAssay by National Center for Advancing Translational Sciences (NCATS).
This is a sample that favours compounds with a hit; in the whole collection about 2.9% have one here.
SNCA expr inhib = inhibitors of alpha-synuclein (SNCA) gene expression; HEK-293 SNCA-luciferase knock-in, luminescence, 24 h; Potency, µM (highest dose often 57.2 µM), for inactives: at the top dose activity change, negative = inhibition, most hits filed as inhibitors; actives 0.17% (n = 140,000);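 note: potency is the fitted concentration of half-maximal effect; plate controls were DMSO cells for no effect and cell-free wells for full effect; nearly all actives have a fitted effect of over 45% in size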
KDM5B inhibitor = KDM5B demethylase inhibition; actives 2.6% (n = 220,000); Potency, µM (titrated, usually from 57.7 µM), most hits filed as inhibitors; KDM5B demethylase, FDH-coupled NADH fluorescence (FDH is formaldehyde dehydrogenase); Q9UGL1; note: potency is the fitted concentration of half-maximal effect; 0% is about no effect; nearly all actives have a fitted effect of over 70% in size
Target sequence (Q9UGL1 whole entry, looked up): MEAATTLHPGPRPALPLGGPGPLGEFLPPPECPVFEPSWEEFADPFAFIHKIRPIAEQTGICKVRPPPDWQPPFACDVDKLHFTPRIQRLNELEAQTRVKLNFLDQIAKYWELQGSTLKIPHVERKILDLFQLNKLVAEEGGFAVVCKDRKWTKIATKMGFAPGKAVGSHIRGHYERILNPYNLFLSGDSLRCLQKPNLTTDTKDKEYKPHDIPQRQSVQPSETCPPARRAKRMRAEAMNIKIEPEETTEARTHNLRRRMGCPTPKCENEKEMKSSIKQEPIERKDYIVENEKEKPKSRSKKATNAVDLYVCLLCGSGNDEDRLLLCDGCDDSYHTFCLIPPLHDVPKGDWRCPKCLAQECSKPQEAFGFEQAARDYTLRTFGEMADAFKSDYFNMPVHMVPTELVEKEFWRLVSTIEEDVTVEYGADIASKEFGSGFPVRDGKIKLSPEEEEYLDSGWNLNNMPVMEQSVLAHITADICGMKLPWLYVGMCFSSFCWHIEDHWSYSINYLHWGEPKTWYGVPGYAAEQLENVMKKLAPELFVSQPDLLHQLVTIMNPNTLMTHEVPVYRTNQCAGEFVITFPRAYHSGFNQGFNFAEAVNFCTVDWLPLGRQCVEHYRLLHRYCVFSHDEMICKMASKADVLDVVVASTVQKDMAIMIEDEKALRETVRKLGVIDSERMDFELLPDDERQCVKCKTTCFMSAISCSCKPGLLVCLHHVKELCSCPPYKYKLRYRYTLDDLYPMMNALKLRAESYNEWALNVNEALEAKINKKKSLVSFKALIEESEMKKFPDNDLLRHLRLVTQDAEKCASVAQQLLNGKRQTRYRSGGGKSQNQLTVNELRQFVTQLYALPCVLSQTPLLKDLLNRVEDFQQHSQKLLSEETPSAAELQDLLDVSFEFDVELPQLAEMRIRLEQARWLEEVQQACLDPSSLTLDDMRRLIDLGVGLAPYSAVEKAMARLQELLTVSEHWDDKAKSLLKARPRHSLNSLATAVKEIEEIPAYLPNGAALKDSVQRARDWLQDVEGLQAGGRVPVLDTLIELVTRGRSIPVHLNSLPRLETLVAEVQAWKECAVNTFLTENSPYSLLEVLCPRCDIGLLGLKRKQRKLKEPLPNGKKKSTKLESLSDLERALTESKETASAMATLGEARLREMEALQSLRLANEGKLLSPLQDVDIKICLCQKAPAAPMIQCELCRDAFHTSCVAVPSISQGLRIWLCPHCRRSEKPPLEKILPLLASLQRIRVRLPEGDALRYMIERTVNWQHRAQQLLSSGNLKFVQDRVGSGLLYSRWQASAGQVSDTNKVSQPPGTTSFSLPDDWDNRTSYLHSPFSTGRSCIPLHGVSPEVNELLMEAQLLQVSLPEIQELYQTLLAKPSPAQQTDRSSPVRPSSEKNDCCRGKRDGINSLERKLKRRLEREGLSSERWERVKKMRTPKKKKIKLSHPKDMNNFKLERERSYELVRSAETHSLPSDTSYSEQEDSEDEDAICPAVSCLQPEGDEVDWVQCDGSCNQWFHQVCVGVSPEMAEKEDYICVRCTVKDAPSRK
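Here, H3K4me3 peptide (12.5 µM in substrate mix) is demethylated by KDM5BΔAP, 200 nM final, after 10 min compound exposure. Formaldehyde product is coupled through FDH (0.25 U/mL in mix) to NADH fluorescence; 30-min ΔRFU feeds dose-response curves.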
HEK293 viab = cell viability loss counter-screen; HEK-293-SNCA-luc viability, GF-AFC fluorescence, 24 h; Potency, µM (doses to about 57.1 µM), without a hit: at the top dose activity change, negative = cytotoxicity, hits mostly cytotoxic; actives 0.12% (n = 150,000); AID 1671193;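 note: potency is the fitted concentration of half-maximal effect; 0% = DMSO-treated cells and -100% = medium-only wells without cells; nearly all actives have a fitted effect of over 30% in size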
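HEK-293-SNCA-luc cells (1500/well) plated 24 h, then exposed 24 h to a dilution series; GF-AFC added 30 min at 37C, fluorescence 405/540 nm; normalised to medium-only and DMSO wells, Hill fit.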
IP6K1 inhibitor = blocks human inositol hexakisphosphate kinase 1 | Q92551 | IP6K1 kinase, ADP-Glo luminescence, 2 h; hits give low values | activity change, % (series mostly up to about 58 µM) | actives 0.81% (n = 140,000) | AID 1645851; in the data active = activity change below about -25%; note: % is set by controls: 0 for no effect and ±100 for the full control effect
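ADP-Glo luminescence measures ADP made by human IP6K1 during a 2 h RT reaction with ATP/IP6 (mix at 1.3 mM/130 uM); top library doses 57.5 and 19.1 uM final.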
An asterisk follows results filed as active; i = inactive; ? = inconclusive; · = no result shown; [ ] = another dose, or the depositor's remark. Unless noted, calls come from the whole dose curve; as a rule, active = well fitted curve in the direction sought with a large enough effect; inconclusive = small, poorly fitted or top-dose-only effect, or another doubt; inactive = no such curve, though single readings can be large; an effect the other way counts as inactive or inconclusive.

SMILES | SNCA expr inhib | KDM5B inhibitor | HEK293 viab | IP6K1 inhibitor
COCCOc1cc(-c2noc([C@@H]3CCCN3Cc3ccc(C(=O)O)cc3)n2)ccn1 | 14%[87.6 µM] | ? | 2%[87.6 µM] | 10
Cc1cc(C)c(C)c(S(=O)(=O)NC2CCN(c3ccc(=O)n(CC4CC4)n3)CC2)c1C | ? | 35µM* | -14% | -4
O=C(NCc1nnc2cc(-c3nc(C4CC4)no3)ccn12)c1ccc(Cl)cc1 | -9% | ? | 4% | 2
O=C(C(c1ccccc1)N1CCN(S(=O)(=O)c2cccs2)CC1)N1CCCC1 (centres undefined) | · | i | · | ·
COc1ccc(OC)c(NC(=O)CSC2=Nc3ccccc3C3=NC(CCC(=O)NCc4ccccc4)C(=O)N23)c1 (centres undefined) | -9% | i | 2% | -5
CN(C)C[C@@H]1CN(c2ncccn2)C[C@H]1NC(=O)c1ccc2[nH]ccc2c1 | 7% | 32µM* | 3% | -1
Cn1cc(-c2cc(=O)c3ccnc(-c4cccc5[nH]ccc45)c3o2)cn1 | 59%[87.6 µM] | i | -3%[87.6 µM] | -17
O=C(O)Cn1ccc2cc(OCc3cccc(-c4cccc(C(F)(F)F)c4)c3)cnc21 | -6%[87.6 µM] | ? | -7%[87.6 µM] | -5
COc1cc(Cl)c(C)cc1NC(=O)c1cn(CC(C)C)c(=O)c2cc(OC)c(OC)cc12 | ? | i | -3% | -12
COc1cc2nc(NC(=O)c3ccc(S(=O)(=O)N4CCCC4)cc3)sc2cc1OC | 2% | ? | 8% | 1
c1ccc(CCNc2ncncc2-c2nc(-c3ccccc3)no2)cc1 | 1% | 35µM* | 3% | -6
CCOc1ccc(NC(=O)N2CCC(N3CC4CC(C3)[C@H]3CCCC(=O)N3C4)CC2)cc1 (some centres undefined) | 3% | ? | 11% | 16
CCn1cc(C(=O)N2CCC3(CC2)CN(C2CCC2)CC3CO)cn1 (centres undefined) | 8% | 10µM* | -3% | 4
O=C1c2cc(N3CCOCC3)nc(-c3cccc(O)c3)c2CN1CC(F)(F)F | -5%[87.6 µM] | 40µM* | -8%[87.6 µM] | 11
COc1cccc(-c2ccc3c(n2)CN(Cc2ccc(F)cc2)C(=O)CO3)c1 | -11%[87.6 µM] | i | -23%[87.6 µM] | 1
C#CCNC(=O)c1nc(-c2ccc(Cl)cc2)c2ccccn12 | 116%[87.6 µM] | 32µM* | -3%[87.6 µM] | 11
CC(=O)Oc1cc2oc(=O)cc(C)c2cc1Cl | · | i | · | ·
CCc1ccccc1NC(=O)c1cc2c(N3CCSCC3)nc(C)cn2n1 | -11% | 28µM* | 3% | -18
CCC(C(=O)NCc1nnc2cc(-c3nc(C4CC4)no3)ccn12)c1ccccc1 (centres undefined) | 0% | i | -12% | 11
COc1nc2nc(CCc3ccccc3)n(C)c2cc1-c1ccncc1 | 46%[87.6 µM] | ? | -14%[87.6 µM] | 15
Cc1ccc(S(=O)(=O)N2CCCc3cc(NC(=O)c4cccc(Cl)c4)ccc32)cc1 | 17% | i | -19% | 9
CC(C)c1cc(CN(C)Cc2cn[nH]c2-c2ccc(F)cc2)no1 | 6% | 28µM* | -26% | 1
CCc1noc(-c2nc(-c3ccc(OC)c(OC)c3)no2)n1 | 23% | i | -3% | 0
COc1cccc(C(=O)N[C@@H]2CN(c3ncccn3)C[C@H]2CN(C)C)c1 | 1% | 32µM* | 10% | 8
COCCn1c(C)nnc1-c1cc(-c2cccc(OC)c2)ccn1 | 27%[87.6 µM] | 35µM* | 12%[87.6 µM] | -2
SMILES | SNCA expr inhib | KDM5B inhibitor | HEK293 viab | IP6K1 inhibitor
CN1CCC(N2CC[C@H](c3nc4ccccc4[nH]3)C2)CC1 | 30%[87.6 µM] | i | 3%[87.6 µM] | 0
Cc1ccc(C(=O)N(CCCN)C(c2nc3cc(Cl)ccc3c(=O)n2Cc2ccccc2)C(C)C)cc1 (centres undefined) | · | · | 30µM* | 0
CN(C)Cc1nnc(C2CC(NC(=O)c3nc4ccccc4[nH]3)C2)n1C (centres undefined) | 11% | 22µM* | 8% | 21
CCCCNC(=O)c1cc2n(n1)CC(c1ccc3c(c1)OCO3)OC2 (centres undefined) | -6% | i | -4% | 25
COc1ccc(C(=O)N2CCCC3(C2)Nc2cccnc2NC3=NCc2ccccc2)cc1 (centres undefined) | ? | 28µM* | -1% | 0
CCN(C(=O)CSc1ccc(S(=O)(=O)N2CCOCC2)cn1)c1ccccc1 | · | i | · | ·
Cc1cc(C)cc(NC(=S)N[C@H]2CO[C@H]3[C@@H]2OC[C@@H]3n2nnnc2Oc2cccc(N(C)C)c2)c1 | ? | 25µM* | -4% | 5
CCc1noc(-c2ccn3c(CNC(=O)Cc4ccccc4Cl)nnc3c2)n1 | 2% | 16µM* | 2% | 25
CCOC(=O)NNc1ccc(N(CC)CC(C)O)nn1 (centres undefined) | 29%[25.6 µM] | · | 31%[23.9 µM] | 4
O=C(NC[C@H]1O[C@@H](CC(=O)N2CCN(c3ccccn3)CC2)[C@H](O)[C@@H]1O)Nc1cccc(F)c1 | ? | ? | -2% | -4
O=C1OCCCN1CCNc1ccc(-c2nc(-c3ccccc3F)no2)cn1 | 1% | 28µM* | -3% | 3
Cc1ccc2c(n1)N(C)[C@H](CO)CCN(C(=O)Nc1ccccc1)C2 | 26%[87.6 µM] | i | -6%[87.6 µM] | -9
COc1ccc(-c2ccc3nnc(CNC(=O)c4ccccc4Cl)n3n2)cc1 | -14% | 28µM* | -4% | 4
CN(C)C(=O)c1cc2cccnn2n1 | 21%[87.6 µM] | 32µM* | 2%[87.6 µM] | 1
CCCCCn1nc(C(=O)N(Cc2ccc(F)cc2)C2CC2)c2ccccc2c1=O | · | i | · | ·
COc1ncccc1-c1cnc2[nH]cc(CC(=O)Nc3cc(C)nn3C)c2c1 | 12%[87.6 µM] | 40µM* | -6%[87.6 µM] | -13
CC(=O)Nc1ccc(S(=O)(=O)[C@H]2CS(=O)(=O)C[C@@H]2N2CCN(C(C)=O)CC2)cc1 | · | i | · | ·
CNC(=O)c1cccc2c(C)nnn12 | -7%[87.6 µM] | 32µM* | 7%[87.6 µM] | -4
O=C(NCc1ccccc1F)c1nc(-c2ccc(Br)o2)no1 | · | i | · | ·
COc1ccc(Cl)cc1-c1ccc2c(c1)C(=O)N1CCN(C(=O)C3CCCCC3)C[C@@H]1C(=O)N2 | -23% | 10µM* | -2% | -6
COCc1nc(CCNC(=O)CCCc2nc(-c3ccc(C)cc3)no2)no1 | 3% | i | -15%[12.5 µM] | 16
CN1CCC(Cn2ccc3c(N4CCOCC4)nc(-c4cccc(N5CCOCC5)c4)cc32)CC1 | -19% | i | 2% | 24
CC1=C(C(=O)OC2CCCCCC2)C(c2c(Cl)cccc2Cl)CC(=O)N1 (centres undefined) | ? | i | -7% | 14
O=C(NCc1nnc2ccc(-c3ccccc3)nn12)c1ccoc1 | ? | 32µM* | -5% | -7
C#CCNC(=O)c1nc(-c2cc(Cl)cc(Cl)c2)c2ccccn12 | -26%[87.6 µM] | 10µM* | 3%[87.6 µM] | 10
O=C(NCc1nnc2ccc(-c3ccccc3)nn12)c1ccc(F)cc1 | -19% | 32µM* | -14% | 9
COc1ccc2[nH]c3c(c2c1)CCNC31CCN(C(=O)C2CC2)CC1 | -22% | ? | 0%[12.5 µM] | -3
